Data reported in the supplement of paper PMC10338343.
± gives the standard deviation. In all, about 8,200 sequences were measured (“pre-steady-state target cleavage rate”: median about 0.024, highest 2% from about 1.3 on). For the sample, the highest values were picked, then their nearest neighbours and some sequences at random.

Tested on: MIWI (PIWIL1) piRISC loaded with L1MC piRNA (30 nt)
Assay: pre-steady-state target cleavage rate (min^-1); MIWI and MILI are mouse PIWI proteins and EfPiwi is from a freshwater sponge; tags in brackets are library labels; higher = faster piRNA-guided slicing of the target
Conditions: guide: L1MC piRNA 5'p-UAACUAAAUACUAUGCAAGCUGUAGGUCCU
Method in brief: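 Active affinity-purified piRISC (1 nM) loaded with one synthetic guide was mixed with a transcribed, DNA-blocked target RNA library (0.1 nM), with or without 500 nM GTSF1 partner protein, in HEPES–potassium acetate buffer at 33 °C for 0–8 or 0–960 min. Uncleaved targets were sequenced, normalised to depth and to weakly complementary targets, and pooled across three trials, with k3 capped at 0.0001 min^-1. The pre-steady-state cleavage rate was determined with a burst-and-steady-state fit.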

[1] = auxiliary factor: 500 nM mouse GTSF1
[2] = auxiliary factor: none (no GTSF1)

| Sequence | pre-steady-state target cleavage rate [1] | pre-steady-state target cleavage rate [2] |
| --- | --- | --- |
| AGGACCUACAGCUUGGAUAGUAUUUAGUAA | 1.02 ± 0.063 | 0.0552 ± 0.012 |
| UCCUCUACAGCUUGCAUAGUAUUUAGUUA | 1.34 ± 0.047 | 0.0659 ± 0.011 |
| UCCACCUACAGCUUGCAUAGUAUUUAGUUG [g2:g27:cont:t1G] | 0.399 ± 0.047 | 0.0371 ± 0.0065 |
| ACGACCUACUGCUUGCAUAGUAUUUAGUUA | 1.51 ± 0.054 | 0.0792 ± 0.013 |
| UCCUGGUACAGCUUGCAUAGUUAAUAGAAA | 0.023 ± 0.0089 |  |
| ACGACCUACAGCUUGCAUAGUAUUUAGUUA | 1.56 ± 0.064 | 0.0997 ± 0.017 |
| UGGACCUACAGCUUGCAUACUAUUUUCAAA | 0.0881 ± 0.021 |  |
| AGGACCUACAGCAUGCAUAGUAUUUAGUUA | 1.33 ± 0.06 | 0.073 ± 0.015 |
| UGGCACCUACAGCUUGCAUAGUAUUUAGUUA | 2.2 ± 0.89 |  |
| UGGACCUACAGCUUCCAUAGUAAUUAGUUA | 0.0113 ± 0.0031 |  |
| UCCUCCAACAGCUUGCAAAGUAUUUAGUUA | 1.16 ± 0.043 | 0.0397 ± 0.0099 |
| AGGACCUCACAGCUUGCAUAGUAUUUAGUUA | 1.28 ± 0.064 | 0.102 ± 0.017 |
| UCGACCUACAGCUUGCCUAGUAUUUAGUUA | 1.14 ± 0.046 | 0.0457 ± 0.0085 |
| AGGACCUACAGCUUUGCAUAGUAUUUAGUUA | 1.2 ± 0.066 | 0.0552 ± 0.012 |
| AGGACCUACUGCUUGCAAAGUAUUUAGUUA | 1.11 ± 0.057 | 0.0455 ± 0.0095 |
| UCCUGGUUCAGCUUGCAUAGUUUUUAGUUA | 0.242 ± 0.031 | 0.0386 ± 0.0094 |
| AGUACCUACAGCUUGCAUAGUAUUUAGUUA | 1.23 ± 0.064 | 0.0796 ± 0.013 |
| UCGACCUAGCAGCUUGCAUAGUAUUUAGUUA | 1.34 ± 0.058 | 0.0726 ± 0.016 |
| UCCUGGAUGAGCUUGCAUAGUAUUUAGUAUA | 0.702 ± 0.054 | 0.0165 ± 0.0055 |
| UCCUGGCACAGCUUGCAUAGUAUUUAGUUA | 0.456 ± 0.081 | 0.0452 ± 0.011 |

| Sequence | pre-steady-state target cleavage rate [1] | pre-steady-state target cleavage rate [2] |
| --- | --- | --- |
| UCCACCUUCAGCUUGGAUAGUAUUUAGUUA | 1.15 ± 0.033 | 0.0456 ± 0.0083 |
| UGGAGCUACUGCUUGCAUAGUAUUUAGUUA | 1.09 ± 0.055 | 0.0621 ± 0.0085 |
| UCCUGCUACAGCUUGCAUAGUAUUUUAGUUA | 0.817 ± 0.067 | 0.0107 ± 0.0028 |
| UGGAUCUACAGCUUGCAUAGUAUUUAGUUA | 1.57 ± 0.062 | 0.0958 ± 0.019 |
| UGGACCUACAGCCUUGCAUAGUAUUUAGUUA | 1.21 ± 0.081 | 0.0496 ± 0.0085 |
| UCGACCUACAGCUUGCAUGUAUUUAGUUA | 0.479 ± 0.05 | 0.00292 ± 0.0025 |
| AGGACCUACAGCGUUGCAUAGUAUUUAGUUA | 1.21 ± 0.086 | 0.0748 ± 0.015 |
| UCGACCUACAGCUUGCAUAGUAAUAAGUUA | 0.444 ± 0.047 |  |
| UCCUGGAACAGCUUCCAUAGUAUUAAGUUA | 0.0095 ± 0.0047 |  |
| AGGAGCUACAGCUAGCAUAGUAUUUAGUUA | 1.28 ± 0.076 | 0.0359 ± 0.0079 |
| UCCUGGAACAGGUUGCAUAGUUUUUAGUUA | 0.167 ± 0.016 | 0.0162 ± 0.0044 |
| UCGACCUACAGGUUGCAUAGUAUUUAGUUA | 1.14 ± 0.053 | 0.0468 ± 0.0088 |
| UGCACCUACUGCUUGCAUAGUAUUUAGUUA | 1.16 ± 0.097 | 0.0725 ± 0.014 |
| UCCACCAACAGCUUGCAUAGUAUUUAGUAA | 0.644 ± 0.039 | 0.0342 ± 0.0071 |
| UCCUGGAACACCUUGCAUAGUUUUUAGUUA | 0.148 ± 0.023 | 0.0142 ± 0.0044 |
| UGGACGUACAGCUUGCAUAGUAUUUUCAAA | 0.213 ± 0.034 | 0.00471 ± 0.0022 |
| AGGACACUACAGCUUGCAUAGUAUUUAGUUA | 1.13 ± 0.083 | 0.0749 ± 0.011 |
| UCCACCUACUGCUUGCAAAGUAUUUAGUUA | 0.623 ± 0.025 | 0.0305 ± 0.0052 |
| UCCUGGAACAGCUGCAUAGUAUUUAGUUA | 0.767 ± 0.044 | 0.00757 ± 0.0034 |
| AGGAGGUACAGCUUGCAUAGUAUUUAGUAA | 0.803 ± 0.079 | 0.0437 ± 0.0095 |

| Sequence | pre-steady-state target cleavage rate [1] | pre-steady-state target cleavage rate [2] |
| --- | --- | --- |
| UCCUGGUUCAGCUAGCAUAGUAUUUAGUUA | 0.872 ± 0.045 | 0.0169 ± 0.004 |
| UGGACCUACAGCUUGCUUACUAUUUAGUUA | 0.493 ± 0.031 | 0.0127 ± 0.0038 |
| AGGACCUACAGCUUGCAUAGUAUUUUGUUA | 0.949 ± 0.064 | 0.0718 ± 0.016 |
| AGGACCUACACCUUGGAUAGUAUUUAGUUA | 0.817 ± 0.061 | 0.0497 ± 0.0086 |
| UCGACGUACAGCUUGCAUAGUAUUUAGUAA | 1.01 ± 0.062 | 0.0599 ± 0.011 |
| UCGAGCUUCAGCUUGCAUAGUAUUUAGUUA | 1.12 ± 0.046 | 0.0555 ± 0.0099 |
| UGGACCUUCAGCUUGCAUAGUAUAUAGUUA | 1 ± 0.053 | 0.0376 ± 0.0085 |
| AGGACCUACAGCUUGAAUAGUAUUUAGUUA | 1.44 ± 0.059 | 0.0532 ± 0.01 |
| UCCUGGAUGUCGAUGCUUAGUAUUUUGUUA | < 0.0001 |  |
| UCCUGGAUCAGCCUGCAUAGUAUUUAGUUA | 1.02 ± 0.045 | 0.0431 ± 0.008 |
| UCCUCCAACAGCAUGCAUAGUAUUUAGUUA | 1.11 ± 0.051 | 0.0217 ± 0.0039 |
| UCCUGGUUCAGCAUGCAUAGUAUUUAGUUA | 0.93 ± 0.036 | 0.0172 ± 0.0043 |
| UCGCCCUACAGCUUGCAUAGUAUUUAGUUA | 1.32 ± 0.055 | 0.0692 ± 0.011 |
| UGGACCUACAGCUUGCAUAGUAUUUAGUA | 0.885 ± 0.062 | 0.0273 ± 0.0069 |
| AGGACCUACAGCUUGACAUAGUAUUUAGUUA | 1.07 ± 0.093 | 0.0105 ± 0.0047 |
| UGGACCUACUGCUUGGAUAGUAUUUAGUUA | 1.65 ± 0.072 | 0.0542 ± 0.0088 |
| AGGACCUACAGCUUGCUUAGUAUUUAGUAA | 0.862 ± 0.079 | 0.0262 ± 0.0068 |
| UCCUCCUAGCAGCUUGCAUAGUAUUUAGUUA | 1.12 ± 0.046 | 0.0448 ± 0.0093 |
| UCCUGGUACAGCUUGCAUAGUAUUAUCAAA [g7:g24:cont:t1A] | 0.124 ± 0.024 |  |
| UCGACCUACCGCUUGCAUAGUAUUUAGUUA | 1.64 ± 0.069 | 0.0745 ± 0.015 |
